This is a sample that favours compounds with a hit; in the whole collection about 9.2% have one here.
Rab9 prom act = Rab9 promoter activation. Huh7 Rab9 promoter-luciferase reporter, luminescence, 24 h. Potency, µM (doses to about 9.22 µM), usual class: activators. actives 2.8% (n = 320,000); further: nearly all actives have a fitted effect of over 60% in size
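Luminescence from Amplite-detected luciferase (10 minutes, ambient) reports Rab9 promoter activation. Before that, stable Rab9-luciferase Huh7 cells (1500/well, reduced-serum OP-MEM I plus 10% FBS) were exposed to compound for 24 hours at 37C.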
ELG1 repair inh = ELG1-dependent DNA repair inhibition; Potency, µM (doses to about 46.1 µM), actives largely listed as inhibitors; actives 2.3% (n = 330,000); HEK293T ELG1-luciferase reporter, luminescence, 16 h; DNA damage induced by 5-fluorouridine; AID 504467; further: nearly all actives have a fitted effect of over 55% in size
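Overnight (16 hr) co-exposure of 2,000 cells/well to 5-fluorouridine and compound at 37 °C preceded detection. Luciferase was quantified via ONE-Glo luminescence; loss of signal denotes inhibition.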
SMN2 splice up = enhancers of SMN2 splice variant expression; HEK293 SMN2-luciferase splicing reporter, luminescence, 30-36 h; Potency, µM (top dose mostly 46.1 µM), hits mostly activators; actives 2.8% (n = 210,000); AID 1458; further: nearly all actives have a fitted effect of over 55% in size
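HEK293 cells carry an SMN2 minigene-luciferase reporter in which exon 7 inclusion puts luciferase in frame. Cells were seeded at 2000 cells/well, attached for 10-12 hours, then exposed to compounds for 30-36 hours at 37C before ONE-Glo luminescence.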
NPC1 prom act = NPC1 promoter activation. Potency, µM (top dose mostly 9.22 µM), hits mostly activators. AID 485313. Huh7 NPC1 promoter luciferase reporter, 24 h. actives 2.4% (n = 320,000); further: nearly all actives have a fitted effect of over 60% in size
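Huh7 reporter cells (NPC1 promoter driving luciferase) are dosed with compound for 24 h at 37 °C, 5% CO2; luciferase detection reagent is then added and luminescence measured after 10 min at ambient temperature.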
FLuc modulator = firefly luciferase modulation, counter-screen for miR-21 project; Potency, µM (doses to about 57.5 µM), hits mostly inhibitors; AID 588342; purified FLuc, Km substrates, luminescence inhibition; actives 6.9% (n = 360,000); further: nearly all actives have a fitted effect of over 55% in size
Target sequence (P08659 whole entry, looked up): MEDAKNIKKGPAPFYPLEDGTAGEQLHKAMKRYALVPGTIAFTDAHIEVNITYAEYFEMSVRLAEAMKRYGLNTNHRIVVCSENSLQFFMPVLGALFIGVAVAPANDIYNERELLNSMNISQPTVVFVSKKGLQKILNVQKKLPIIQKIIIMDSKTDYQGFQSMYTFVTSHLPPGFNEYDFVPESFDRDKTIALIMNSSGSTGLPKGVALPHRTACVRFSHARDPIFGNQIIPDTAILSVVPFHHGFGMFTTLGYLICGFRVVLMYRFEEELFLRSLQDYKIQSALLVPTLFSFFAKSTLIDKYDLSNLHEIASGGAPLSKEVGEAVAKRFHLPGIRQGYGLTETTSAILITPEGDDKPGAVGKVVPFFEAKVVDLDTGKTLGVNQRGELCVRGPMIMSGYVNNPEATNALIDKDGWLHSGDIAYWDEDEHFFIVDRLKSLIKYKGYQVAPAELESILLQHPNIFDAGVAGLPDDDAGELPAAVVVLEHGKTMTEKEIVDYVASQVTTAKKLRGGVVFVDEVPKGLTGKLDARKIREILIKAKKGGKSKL
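Purified P. pyralis luciferase, 10 nM final, with Km-level 10 uM D-luciferin and 10 uM ATP in 50 mM Tris acetate pH 7.5, 10 mM Mg acetate, 0.01% Tween-20, 0.05% BSA; 6-point qHTS titration about 60 µM downward; luminescence read.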
ELG1 genotoxic = inducers of genotoxicity in HEK293T ELG1-luciferase cells. actives 1.3% (n = 330,000). AID 504466. Potency, µM (titrated, usually from 46 µM), actives largely listed as activators. HEK293T ELG1-luciferase reporter, luminescence, 16 h; further: nearly all actives have a fitted effect of over 60% in size
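Reporter readout depends on ELG1 protein level, which increases with genetic stress. After 16 hr compound exposure at 37 °C, luciferase activity was quantified using ONE-Glo.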
Large screens that a line does not name were inactive. The call rests on the fitted dose curve; in most records, active means well fitted curve in the direction sought with a large enough effect; inconclusive means small, poorly fitted or top-dose-only effect, or another doubt; inactive means no such curve, though single readings can be large; an effect the other way counts as inactive or inconclusive.

COc1ccccc1NC(=O)CCCN1C(=O)C2CC=CCC2C1=O (stereo unspecified)	none (no result: SMN2 splice up)
CC1CCCN(C(=S)Nc2ccc(Nc3ccccc3)cc2)C1 (stereo unspecified)	Rab9 prom act 3.5µM, ELG1 repair inh inconclusive, FLuc modulator inconclusive (no result: SMN2 splice up)
Cc1cccc(C(=O)O/N=C2\CCSc3ccc(C)cc32)c1	FLuc modulator inconclusive
CC(=O)c1ccc(NC(=S)N2CCCC(CO)C2)cc1 (stereo unspecified)	Rab9 prom act inconclusive, ELG1 repair inh inconclusive, SMN2 splice up 16µM, NPC1 prom act inconclusive, FLuc modulator 8.5µM, ELG1 genotoxic inconclusive
Cc1ccc(NC(=O)O/N=C/c2ccc(F)cc2)cc1	Rab9 prom act inconclusive, ELG1 repair inh inconclusive, NPC1 prom act inconclusive, FLuc modulator 15µM, ELG1 genotoxic inconclusive (no result: SMN2 splice up)
CC(=O)c1cccc(NC(=O)C(C)OC(=O)CCn2c(C)csc2=O)c1 (stereo unspecified)	none (no result: SMN2 splice up)
COc1ccc(/C=C/C(=O)NC(=S)N2CCN(c3ccccn3)CC2)cc1OC	FLuc modulator 24µM (no result: SMN2 splice up)
Cn1c(C(=O)NCC2CCCO2)cc2c(=O)[nH]c3ccccc3c21 (stereo unspecified)	none
O=C(Nc1cccc2ncccc12)c1ccc(-c2ccc(Br)cc2)o1	ELG1 repair inh inconclusive, FLuc modulator 11µM
Cc1ccc(C(=O)/C=C\NCc2ccccc2)cc1	Rab9 prom act inconclusive, ELG1 repair inh inconclusive, SMN2 splice up inconclusive, NPC1 prom act inconclusive, FLuc modulator 11µM
CCOC(=O)c1nc2sc3c(c2c(=O)n1C(C)C(=O)OCC)CCCC3 (stereo unspecified)	ELG1 repair inh inconclusive
O=C(/C=C/NNC(=O)c1ccc(Br)cc1)c1ccccc1	ELG1 repair inh inconclusive, FLuc modulator inconclusive, ELG1 genotoxic inconclusive
COc1cccc(NC(=O)CCNC(=O)c2ccccc2Cl)c1	none
O=C(Nc1ncc(Cc2cccc(Cl)c2Cl)s1)C1CCCO1 (stereo unspecified)	Rab9 prom act 3.5µM, ELG1 repair inh inconclusive, SMN2 splice up 16µM, NPC1 prom act inconclusive, FLuc modulator 11µM, ELG1 genotoxic 16µM
O=C(Nc1nnc(C(F)(F)F)s1)c1cccnc1	Rab9 prom act 4.5µM, ELG1 repair inh inconclusive, SMN2 splice up 11µM, NPC1 prom act inconclusive, FLuc modulator 12µM
CCc1sc(C(=O)Nc2ccc3nc(C)sc3c2)cc1C	ELG1 repair inh inconclusive (no result: Rab9 prom act, SMN2 splice up, NPC1 prom act, FLuc modulator)
COc1cc(/C=N/Nc2ccc(F)cc2F)cc(OC)c1OC	FLuc modulator inconclusive (no result: SMN2 splice up)
COc1ccc(OC)c(NC(=O)C2CCCN(S(=O)(=O)c3ccc4[nH]c(=O)ccc4c3)C2)c1 (stereo unspecified)	none (no result: Rab9 prom act, ELG1 repair inh, SMN2 splice up, NPC1 prom act, ELG1 genotoxic)
Cc1ccccc1NC(=O)/C(C#N)=C\c1cc(C)n(-c2ccc(C(=O)O)cc2)c1C	none (no result: SMN2 splice up)
COc1cccc(Nc2nc3ccc(OC)cc3s2)c1	Rab9 prom act 4.47µM, ELG1 repair inh inconclusive, SMN2 splice up 20µM, NPC1 prom act inconclusive, FLuc modulator 4.26µM, ELG1 genotoxic inconclusive
COC(=O)c1cc(-c2cc(OC)ccc2OC)nc2c1c(=O)n(C)c(=O)n2Cc1ccccc1	ELG1 repair inh 9.2µM (no result: SMN2 splice up)
Cc1cc(C)c(C#N)c(SCc2nnc(-c3ccccc3[N+](=O)[O-])o2)n1	Rab9 prom act 3.2µM, ELG1 repair inh inconclusive, SMN2 splice up 1.1µM, NPC1 prom act 1.4µM, FLuc modulator 21µM, ELG1 genotoxic 2.6µM
CCOC(=O)C1=C(C)NC(C)=C(C(=O)OCC)C1C(=O)OCC(=O)c1ccc2c(c1)OCCO2	ELG1 repair inh 2.91µM
COc1ccc(-c2cc(=O)oc3cc(OC(=O)C4CCCCC4)c(Cl)cc23)cc1	ELG1 repair inh 3.3µM
C=CCOc1ccc(CN(C)C(=O)C2CCCO2)cc1 (stereo unspecified)	ELG1 repair inh inconclusive (no result: SMN2 splice up)
C=CCN=C1NN=C(c2cc(C)n(CCOC)c2C)CS1	ELG1 repair inh inconclusive, FLuc modulator 0.38µM
COc1ccc2c(c1)c(C(C)=O)c(C)n2CCc1ccccc1	ELG1 repair inh 8.2µM (no result: SMN2 splice up)
COC(=O)C(Cc1ccc(O)cc1)NC(=O)c1ccc2c(c1)OCCO2 (stereo unspecified)	ELG1 repair inh inconclusive, FLuc modulator 1.35µM, ELG1 genotoxic inconclusive (no result: SMN2 splice up)
CCN(CC)C(=O)c1ccc(COc2ccc(Cl)c(C)c2)o1	ELG1 repair inh inconclusive, FLuc modulator inconclusive (no result: SMN2 splice up)
CCCc1cc(=O)n2c(nc3ccccc32)[nH]1	Rab9 prom act inconclusive, ELG1 repair inh inconclusive, SMN2 splice up inconclusive, FLuc modulator 17µM, ELG1 genotoxic inconclusive
CN1C(=O)[C@@H]2[C@@H]3C[C@@H]([C@H]4ON=C(c5ccccc5OCC#N)[C@@H]34)[C@@H]2C1=O	none (no result: SMN2 splice up)
Cc1ccc(C=C2C(=O)c3ccccc3C2=O)s1	FLuc modulator 0.85µM, ELG1 genotoxic inconclusive
COc1ccccc1CCNC(=O)C(=O)NCC1OCCN1S(=O)(=O)c1ccc(OC)c(OC)c1 (stereo unspecified)	ELG1 repair inh 21µM (no result: SMN2 splice up)
CN(C)c1ccc(N=Nc2ccccc2C(=O)OCC(=O)Nc2ccccc2C(F)(F)F)cc1	FLuc modulator 9.5µM
COC(=O)c1ccc(Cn2c(=O)cc(C)c3c(C)nn(C)c32)cc1	none (no result: Rab9 prom act, ELG1 repair inh, SMN2 splice up, NPC1 prom act, ELG1 genotoxic)
CCCOc1ccc(OC(=O)c2c(-c3ccccc3Cl)noc2C)cc1	none (no result: Rab9 prom act, ELG1 repair inh, SMN2 splice up, NPC1 prom act, ELG1 genotoxic)
Cc1cccc(Nc2nnc(SCC(=O)NCC3CCCO3)s2)c1 (stereo unspecified)	ELG1 repair inh inconclusive (no result: Rab9 prom act, SMN2 splice up, NPC1 prom act, FLuc modulator)
Cc1nc(SCC(=O)N2CCCC2=O)nc(C)c1C	none (no result: Rab9 prom act, SMN2 splice up, NPC1 prom act, FLuc modulator)
O=C(/C=C/c1ccc(Cl)c([N+](=O)[O-])c1)Nc1cccnc1	ELG1 repair inh inconclusive
CCOc1ncccc1C(=O)OCC(=O)Nc1c(C)cc(C)cc1C	none
Cc1nc2c(ccc3nc(NC(=O)C4CC4)sc32)s1	NPC1 prom act inconclusive, FLuc modulator 13µM
Cc1cc(-c2ccccc2)nc(N2CCC(C(=O)NCc3ccccc3Cl)CC2)n1	ELG1 repair inh inconclusive, SMN2 splice up 28µM, ELG1 genotoxic inconclusive
CCc1cc2c(cc3c(=O)n(CC(=O)N4CCC(C)CC4)nc(CC)n32)s1	none (no result: Rab9 prom act, ELG1 repair inh, NPC1 prom act, ELG1 genotoxic)
COc1cc(OC)cc(C(=O)Nc2sc3c(c2C(N)=O)CCC3)c1	Rab9 prom act inconclusive, ELG1 repair inh inconclusive (no result: SMN2 splice up)
